# Only some compounds are listed: those with a hit (about 3.5% of all), similar ones and a draw of the others.
# FBW7 activator: FBW7 E3 ligase activators, primary screen, biochemical, AlphaScreen, human. AID 1259310, 2017. normalized activity (activation), % at 26.1 µM. F-box/WD repeat-containing protein 7 (Homo sapiens), Q969H0. AlphaScreen FBW7–phospho-cyclin E peptide binding, activator screen. 650,000 tested, 0.13% active; in the data active = normalized activity above about 1.9%;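 note: purified mutant Fbw7 with reduced substrate affinity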
# Target sequence (Q969H0 whole entry, looked up): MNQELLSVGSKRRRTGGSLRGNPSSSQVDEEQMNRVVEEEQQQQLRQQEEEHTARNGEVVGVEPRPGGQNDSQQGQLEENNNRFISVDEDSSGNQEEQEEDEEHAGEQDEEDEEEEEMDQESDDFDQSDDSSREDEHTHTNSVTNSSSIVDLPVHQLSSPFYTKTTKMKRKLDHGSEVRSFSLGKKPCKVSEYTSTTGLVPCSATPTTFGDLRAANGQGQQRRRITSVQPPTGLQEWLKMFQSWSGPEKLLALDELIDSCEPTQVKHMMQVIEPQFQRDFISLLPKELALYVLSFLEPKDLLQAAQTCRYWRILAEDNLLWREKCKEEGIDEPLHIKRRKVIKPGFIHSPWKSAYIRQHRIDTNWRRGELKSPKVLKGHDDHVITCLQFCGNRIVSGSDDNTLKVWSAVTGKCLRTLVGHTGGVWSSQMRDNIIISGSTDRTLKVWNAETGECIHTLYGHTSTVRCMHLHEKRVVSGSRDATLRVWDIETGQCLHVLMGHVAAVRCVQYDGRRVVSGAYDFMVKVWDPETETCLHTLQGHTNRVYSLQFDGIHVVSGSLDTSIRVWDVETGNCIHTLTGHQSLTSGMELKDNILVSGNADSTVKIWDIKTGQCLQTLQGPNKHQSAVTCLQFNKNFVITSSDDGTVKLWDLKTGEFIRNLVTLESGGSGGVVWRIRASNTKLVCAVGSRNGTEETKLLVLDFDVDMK
# MITF inh: MITF inhibitors, primary screen, biochemical, AlphaScreen, human | AlphaScreen MITF homodimerization, bead proximity signal | inhibition, % at 2.6 µM | 650,000 tested, 0.91% active; in the data active = inhibition above about 50%;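 note: 0% = vehicle wells with protein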
# TEAD-YAP inh: TEAD-YAP interaction inhibition, primary screen, TEAD-YAP interaction inhibitor project, luminescence, HEK-TIYL cells; 640,000 tested, 1.4% active; inhibition, % at 9.12 µM; TEAD-Gal4/YAP UAS-luciferase luminescence; in the data active = inhibition above about 32%;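 note: 0% = median of test compound wells and 100% = reference inhibitor wells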
# GPR151 ag: activators of human GPR151, primary screen, cell-based, PathHunter beta-arrestin, luminescence; G-protein coupled receptor 151 (Homo sapiens), Q8TDV0; PathHunter beta-arrestin GPR151 cells; activation, % at 11.2 µM; 650,000 tested, 1% active; AID 1508602, 2020; in the data active = activation above about 4.9%;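 note: 0% = median of compound wells and 100% = cells with positive control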
# The depositor's hits bear a star.
SMILES,FBW7 activator,MITF inh,TEAD-YAP inh,GPR151 ag
c1ccc(-n2cnc3c(NC4CC4)nc(N4CCOCC4)nc32)cc1,-0.1,-0.6,52.5*,1.1
CC1CCN(C(=O)CSc2ncccc2-c2nc3ccccc3[nH]2)CC1,0.3,-9.4,48.9*,-1.6
Cn1c(Nc2nc(NC3CC3)c3ncn(-c4ccccc4)c3n2)nc2ccccc21,-0.2,13.4,46.5*,-0.1
Cc1cnc(NCc2cccnc2)nc1Nc1ccc(N2CCOCC2)cc1,-0.1,11.8,9.1,-0.9
Cc1cccc2c1N(C)/C(=C/c1cccc[n+]1C)C=C2,0.0,-2.7,9.3,1.8
CCC(CC)C(=O)N1c2ccccc2C(=C2SC(C(=O)OC)=C(C(=O)OC)S2)C(=S)C1(C)C,0.4,54.5*,3.6,1.1
CCOC(=O)/C(C#N)=C\c1ccccc1[N+](=O)[O-],-0.2,4.4,4.4,2.2
COC(=O)CSc1nc2ccccc2n1CC(=O)NC1CCCC1,0.1,13.1,0.2,-0.6
CN1CCN(C(=O)c2ccc(-c3nc(NC4CC4)c4ncn(-c5ccccc5)c4n3)cc2)CC1,0.0,3.1,40.9*,1.6
CCN1C(=O)/C(=C\C(C)=C\c2ccco2)SC1=S,0.1,18.4,-6.3,0.0
O=C1NC(c2ccc(-c3ccccc3)cc2)Nc2ccccc21 (stereo unspecified),0.0,-11.8,40.2*,-1.2
CN1CCN(Cc2cc(Br)c3cccnc3c2O)CC1,-0.8,88.6*,45.3*,1.0
COc1ccc(C2CC(C(=O)N3CCC4(CC3)OCCO4)N(C)S(=O)(=O)N2)cc1 (stereo unspecified),0.1,-18.3,8.0,0.7
Cc1ccc(/C=N/NC(=O)CNC(=O)c2ccccc2Br)cc1,0.0,-13.4,46.8*,1.8
COc1ccccc1N1CCN(C(=O)CSc2nc3ccccc3c(=O)n2NC(=O)Cc2ccccc2)CC1,0.0,23.5,13.5,2.3
NS(=O)(=O)c1ccc(CNc2ccc3ncc(-c4ccccc4F)n3n2)cc1,0.0,16.7,33.8*,-0.1
COc1cc(OC)c2c(=O)c(-c3ccc4c(c3)OCO4)coc2c1,0.0,-5.6,-65.8,0.4
CC(C)n1cnc2c(NCc3cccnc3)nc(-c3ccc(C(N)=O)cc3)nc21,-0.1,26.2,38.8*,0.0
CC(C)n1cnc2c(Nc3ccccc3)nc(-c3ccc(C(=O)NC4CC4)cc3)nc21,-0.1,-20.1,31.9*,-1.0
CN(C)C(=O)C(=O)c1c[nH]c2ccc(Nc3cc(Nc4ccccn4)c(C(F)(F)F)cn3)cc12,0.2,12.3,-5.2,2.0
COc1ccc(CN2CCN(C(=O)c3cccs3)CC2)cc1OC,-0.1,36.9,1.0,-1.8
COc1ccc(NC(=O)CN2C(=O)CC(c3ccco3)Sc3ccccc32)cc1OC (stereo unspecified),0.0,1.4,12.3,-1.1
Cc1nc2sccn2c1-c1csc(Nc2ccc(N(C)C)cc2)n1,-0.4,10.2,55.1*,1.0
c1ccc(-c2cn3c4c(sc3n2)CCCC4)cc1,0.3,3.8,85.5*,-7.2
NC(=O)c1sc2nc(C3CC3)cc(-c3cccs3)c2c1N,0.0,4.9,2.1,0.0
SMILES,FBW7 activator,MITF inh,TEAD-YAP inh,GPR151 ag
CC(=O)N(Cc1ccc(F)cc1)C1=C(Cl)C(=O)c2ccccc2C1=O,-0.1,9.9,13.1,-3.4
Cc1sc2c(=O)n(-c3ccccc3)cnc2c1C(N)=O,0.4,-12.9,0.9,0.6
Cc1cnc(Nc2ccc(N3CCOCC3)cc2)nc1Nc1ccccc1C(N)=O,-0.2,-7.5,93.0*,0.0
CC1CC(C)CN(C(=O)C(C)N2C(=O)C3CCCCN3C(=O)c3ccccc32)C1 (stereo unspecified),0.1,8.1,14.2,2.5
Cc1ccc(-c2nc3cccnc3s2)cc1NC(=O)C(F)(F)F,0.0,1.0,32.0*,-1.2
CN1CC(=O)N2CCN(CCc3ccccc3)C[C@@H]2C1=O,0.1,-15.2,-21.6,1.5
COc1ccc2c(c1)C(C)CC(C)(C)N2C(=O)CCl (stereo unspecified),-0.5,0.4,41.1*,0.1
CCOC(=O)c1ccc(Nc2c(-c3ccc(Cl)cc3)c(=O)c2=O)cc1,-0.1,2.1,-6.6,0.4
Cc1c(Cl)cccc1NC(=O)c1ccc(F)c(S(=O)(=O)N2CCCCC2)c1,0.0,-6.9,-4.8,-1.8
CCc1ccccc1NC(=O)c1ccc(F)c(S(=O)(=O)N2CCN(c3cccc(C)c3)C(C)C2)c1 (stereo unspecified),0.1,10.9,34.9*,-0.7
COC(=O)c1cc(C(=O)N2CCN(c3cccc(Cl)c3)CC2)cc([N+](=O)[O-])c1,0.0,3.8,63.1*,0.7
Nc1cc(-c2csc3ccccc23)nc(N)n1,0.2,10.1,-8.8,-0.3
CCOc1ccc(S(=O)(=O)NCCCN2CCOC(c3ccccc3)C2)cc1F (stereo unspecified),0.6,5.9,1.7,-0.7
CN(Cc1ccccc1)C(=O)CCNS(=O)(=O)c1ccc2[nH]c(=O)ccc2c1,0.2,7.7,0.0,-0.1
O=C(CN1CCCc2ccccc21)N/N=C/c1ccco1,0.0,-8.3,67.7*,-1.9
COc1cc2nc(CN3CCCCC3c3ccccn3)nc(N3CCCC3)c2cc1OC (stereo unspecified),-1.5,10.5,4.0,0.0
COc1cccc(C(=O)NNc2nc3c(C)cccc3s2)c1,-0.2,-11.0,-4.7,-2.0
Cc1ccc(S(=O)(=O)Cc2ccsc2[N+](=O)[O-])cc1,-0.1,-6.1,1.7,-2.2
COc1ccc2oc(C(=O)c3ccc(Cl)cc3)c(N)c2c1,0.6,13.5,-86.7,0.3
O=[N+]([O-])c1ccc(CN2CCCCCC2)s1,-0.2,3.5,9.1,-0.9
CCS(=O)(=O)N1CCN(Cc2cccc(C)c2)CC1,0.1,44.9,1.4,0.1
Cc1ncn(-c2ccc(Nc3nccc(-c4ccc(C#N)c(N5CCN(C)CC5)c4)n3)cc2)n1,-0.2,-2.1,51.0*,-1.9
COc1ccc(OC)c(N2C(N)=C(C#N)C(c3ccc4c(c3)OCO4)C3=C2CC(C)(C)CC3=O)c1 (stereo unspecified),0.1,11.5,-2.9,1.5
CC(C)Cc1cc(C(=O)Nc2cccc(O)c2)no1,-0.1,5.1,86.7*,-1.0
NCc1nn(CCc2ccccn2)c(=O)c2ccccc12,0.8,26.0,59.0*,-0.3
c1ccc(Cc2nc(NCc3ccc4c(c3)OCO4)c3c4c(sc3n2)CCCC4)cc1,0.0,-2.6,-15.0,-0.6
CC(=O)Nc1ccc(Nc2nc(-c3c(C)nc4sccn34)cs2)cc1,-0.1,8.0,48.5*,0.9
O=C(Nc1cccc(O)c1)c1c(O)c2c([nH]c1=O)CCCC2,-0.1,1.8,55.9*,1.0
CC[n+]1c(/C=C2\Sc3ccccc3N2CCO)ccc2cc(OC)ccc21,-0.9,3.0,69.7*,2.3
Cc1cccc(Cc2c(C)nc3c(C(=O)N4CCCC4)cnn3c2C)c1,0.1,-1.3,-6.2,1.9

# Compound activity (PubChem BioAssay)
